High-throughput results deposited in PubChem by National Center for Advancing Translational Sciences (NCATS).
Rows were chosen to be rich in hits. Some 2.9% of all compounds tested hit in one or more screens of this group.
KDM5B inhibitor = KDM5B demethylase inhibition. KDM5B demethylase, FDH-coupled NADH fluorescence (FDH is formaldehyde dehydrogenase). Q9UGL1. 2.6% of 220,000 active. Potency, µM (series often up to 57.7 µM), most hits filed as inhibitors; further: potency means the concentration at half of the fitted maximal effect; 0% is about no effect; nearly all actives have a fitted effect of over 70% in size
Target sequence (Q9UGL1 whole entry, looked up): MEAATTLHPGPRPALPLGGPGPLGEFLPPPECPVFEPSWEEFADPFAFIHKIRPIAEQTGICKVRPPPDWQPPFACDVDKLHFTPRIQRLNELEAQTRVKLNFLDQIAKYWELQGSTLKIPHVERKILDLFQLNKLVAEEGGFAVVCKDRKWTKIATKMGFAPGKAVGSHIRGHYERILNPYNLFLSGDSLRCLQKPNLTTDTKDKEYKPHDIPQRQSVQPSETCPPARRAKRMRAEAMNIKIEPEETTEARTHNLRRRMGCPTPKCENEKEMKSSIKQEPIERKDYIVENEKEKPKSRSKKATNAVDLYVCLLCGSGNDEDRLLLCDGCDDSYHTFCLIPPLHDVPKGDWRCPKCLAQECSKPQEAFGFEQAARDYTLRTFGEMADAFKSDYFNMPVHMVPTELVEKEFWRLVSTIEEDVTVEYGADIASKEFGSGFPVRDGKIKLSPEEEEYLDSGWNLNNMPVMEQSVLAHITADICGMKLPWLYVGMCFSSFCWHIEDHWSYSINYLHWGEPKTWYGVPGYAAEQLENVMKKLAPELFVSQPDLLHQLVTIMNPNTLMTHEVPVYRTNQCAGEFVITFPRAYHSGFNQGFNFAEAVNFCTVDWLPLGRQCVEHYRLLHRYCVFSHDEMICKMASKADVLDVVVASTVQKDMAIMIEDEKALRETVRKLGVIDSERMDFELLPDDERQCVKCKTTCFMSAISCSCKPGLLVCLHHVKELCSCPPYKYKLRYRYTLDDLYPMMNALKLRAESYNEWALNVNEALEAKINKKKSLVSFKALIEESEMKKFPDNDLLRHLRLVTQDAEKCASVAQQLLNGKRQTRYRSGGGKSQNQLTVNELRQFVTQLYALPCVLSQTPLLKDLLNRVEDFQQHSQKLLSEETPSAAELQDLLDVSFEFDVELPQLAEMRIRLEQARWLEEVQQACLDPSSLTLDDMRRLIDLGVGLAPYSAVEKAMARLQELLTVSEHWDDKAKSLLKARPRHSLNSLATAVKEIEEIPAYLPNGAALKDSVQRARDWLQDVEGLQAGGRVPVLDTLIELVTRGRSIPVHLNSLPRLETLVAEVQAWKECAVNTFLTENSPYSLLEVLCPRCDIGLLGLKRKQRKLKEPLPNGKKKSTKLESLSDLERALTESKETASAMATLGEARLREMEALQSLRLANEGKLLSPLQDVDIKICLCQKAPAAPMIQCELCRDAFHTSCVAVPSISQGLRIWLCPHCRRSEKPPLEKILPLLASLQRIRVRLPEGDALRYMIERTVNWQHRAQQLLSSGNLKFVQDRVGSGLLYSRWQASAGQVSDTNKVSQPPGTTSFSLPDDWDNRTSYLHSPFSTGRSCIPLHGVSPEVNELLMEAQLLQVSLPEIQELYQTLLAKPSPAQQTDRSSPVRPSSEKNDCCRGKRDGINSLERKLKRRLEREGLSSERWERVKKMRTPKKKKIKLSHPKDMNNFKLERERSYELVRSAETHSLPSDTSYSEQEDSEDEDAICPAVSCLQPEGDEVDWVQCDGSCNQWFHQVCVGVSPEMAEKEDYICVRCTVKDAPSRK
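qHTS format, multiple compound concentrations. Buffer 50 mM HEPES pH 7.5/0.01% Tween-20; 200 nM KDM5BΔAP final; 10 min compound preincubation; substrate-mix levels 12.5 µM peptide, 25 µM α-KG, 0.25 mM NAD⁺; 30 min RT; ΔRFU.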
SNCA expr inhib = inhibitors of alpha-synuclein (SNCA) gene expression; HEK-293 SNCA-luciferase knock-in, luminescence, 24 h; Potency, µM (series often up to 57.2 µM), inactives show at the top dose activity change, negative = inhibition, hits mostly inhibitors; 0.17% of 140,000 active; AID 1671194;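 further: potency means the concentration at half of the fitted maximal effect; plate controls were DMSO cells for no effect and cell-free wells for full effect; nearly all actives have a fitted effect of over 45% in size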
HEK293 viab = reduces viability of HEK-293 SNCA reporter cells. HEK-293-SNCA-luc viability, GF-AFC fluorescence, 24 h. Potency, µM (highest dose often 57.1 µM), for inactives: top-dose activity change, negative = cytotoxicity, hits mostly cytotoxic. 0.12% of 150,000 active. AID 1671193;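 further: potency means the concentration at half of the fitted maximal effect; 0% = DMSO-treated cells and -100% = medium-only wells without cells; nearly all actives have a fitted effect of over 30% in size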
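HEK-293-SNCA-luc cells (1500/well) plated 24 h, then exposed 24 h to a dilution series; GF-AFC added 30 min at 37C, fluorescence 405/540 nm; normalised to medium-only and DMSO wells, Hill fit.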
IP6K1 inh = inhibitors of human IP6K1 | Q92551 | activity change, % (series mostly up to about 58 µM) | AID 1645851 | IP6K1 kinase, ADP-Glo luminescence, 2 h; active compounds read low | 0.81% of 140,000 active; in the data active means activity change below about -25%; further: on the % scale 0 is the no-effect control and ±100 the full control effect
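ADP-Glo luminescence measures ADP made by human IP6K1 during a 2 h RT reaction with ATP/IP6 (mix at 1.3 mM/130 uM); top library doses 57.5 and 19.1 uM final.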
IP6K1 inh cnf = human IP6K1 inhibition, confirmatory. shares compounds with IP6K1 inh. recombinant IP6K1 kinase, ADP-Glo luminescence, 2 h. Potency, µM (doses to about 49 µM), without a hit: at the top dose activity change, negative = inhibition, most hits filed as inhibitors. 13% of 1,200 active. AID 1645852; further: potency means the concentration at half of the fitted maximal effect; on the % scale 0 is the no-effect control and ±100 the full control effect; nearly all actives have a fitted effect of over 65% in size
* = called active by the depositor; i = inactive; ? = inconclusive; / = not tested or not shown; [ ] = dose if it differs, or a comment. Unless noted, the call rests on the fitted dose curve; in most records, active means well fitted curve in the direction sought with a large enough effect; inconclusive means small, poorly fitted or top-dose-only effect, or another doubt; inactive means no such curve, though single readings can be large; an effect the other way counts as inactive or inconclusive.

SMILES | KDM5B inhibitor | SNCA expr inhib | HEK293 viab | IP6K1 inh | IP6K1 inh cnf
OC1(CN2CCCCC2)CCN(Cc2cnn(-c3ccccc3Cl)c2)C1 (centres undefined) | ? | 21.6% | -6.8% | -36.0* | 7.9%
COc1ccc(C2(C(=O)N[C@@H]3CN(c4ccncn4)C[C@H]3CN(C)C)CC2)cc1 | i | ? | -1.5% | 5.0 | /
CCc1cc2c(SCC(=O)c3ccc(NC(C)=O)cc3)ncnc2s1 | i | / | / | / | /
CNC(=O)N1C[C@@H](Oc2ccccc2)C[C@H]1C(=O)NCCOC | i | 10.0% | 0.8% | 30.0 | /
O=C(Nc1ccc(Cl)nc1)c1ccn2nccc2c1 | ? | 13.0%[87.6 µM] | 8.0%[87.6 µM] | 0.7 | /
COc1ccc(NC(=O)Cc2sc(C)nc2-c2cccs2)cc1Cl | i | / | / | / | /
CC(C)CCNS(=O)(=O)c1ccc(N2CCCCS2(=O)=O)cc1 | i | -15.9% | -1.9% | -30.1* | -15.9%
CC(=O)c1sc(-c2cccc(Br)c2)nc1C | i | / | / | / | /
COc1cc(C(=O)Nc2ccc3nn(-c4ccc(F)cc4)nc3c2)cc(OC)c1OC | i | -2.1% | 2.5% | -5.9 | /
CC(C)C(=O)c1cc2c(cc1NC(=O)c1ccccc1F)OCCO2 | ? | -10.0% | 12.9% | -27.6* | -16.5%
Cn1c(SCC(=O)Nc2ccccc2)nnc1-c1ccccc1 | i | 46.5% | -7.5% | -34.3* | -5.5%
COCCC(=O)N1CCC2(CC1)CC(Cc1nc(CCOC)no1)CCO2 (centres undefined) | i | -12.0% | 3.6% | -11.9 | /
Cc1ccc2c(c1)C(c1ccc(F)cc1)N(C(=O)c1cccc(C(F)(F)F)c1)CC(=O)N2 (centres undefined) | i | ? | -28.1% | -26.0* | ?
CCCNC(=O)Cc1csc2nc(C)c(-c3cc(C)n(-c4ccccc4CC)n3)c(=O)n12 | ? | -10.8% | 1.2% | 4.6 | /
O=C(CCc1ccccc1)N1CCC2(CC1)CC(N(Cc1ccccc1)C1CC1)CCO2 (centres undefined) | i | -9.3% | 1.6% | -27.3* | -14.3%
COc1ccc(N2CCN(C(=O)C3CCN(S(=O)(=O)c4cnc[nH]4)CC3)CC2)cc1 | i | 5.1% | -9.1% | -28.6* | 13.0%
N#CC1(NC(=O)COC(=O)CSc2nc3ccccc3o2)CCCCC1 | i | / | / | / | /
CCOC(=O)c1ccc(NC(=O)c2cc(=O)c3ccc(C)c(C)c3o2)cc1 | i | 13.2% | -9.6% | -25.5* | 1.9%
NCCC(=O)N1CCC(n2nccc2NC(=O)Nc2cccc(F)c2)CC1 | 11.2µM* | 2.2% | 0.7% | -29.9* | 15.6%
COc1ccc(C(=O)N2CCC(=O)N(CCC#N)C[C@H]3COc4cc(OC)ccc4[C@H]32)cc1 | / | / | / | -8.4 | /
COCCn1c(CO)nnc1C1CC(NC(=O)C2(C)CCCC2)C1 (centres undefined) | i | 5.5% | -1.2% | -28.1* | -12.3%
CC(C)(CNC(=S)Nc1ccc(SC(F)F)cc1)N1CCCCC1 | i | / | / | / | /
COCc1nncn1C1CCN(S(=O)(=O)c2ccc(F)cc2F)CC1 | i | 33.0% | 5.4% | -2.8 | /
O=C(NCc1cccc(Cl)c1)C(=O)Nc1cccc(O)c1 | i | / | / | / | /
O=C(Nc1ccc(N2CCN(c3ccc(F)cc3)CC2)c(C(=O)O)c1)c1cccs1 | i | -17.2% | 12.6% | -26.5* | ?
SMILES | KDM5B inhibitor | SNCA expr inhib | HEK293 viab | IP6K1 inh | IP6K1 inh cnf
O=C(NCc1ccccc1)C1Cc2ccccc2S1 (centres undefined) | i | / | / | / | /
O=C(c1cc2c(cc1F)OC(c1ccc(F)cc1)(c1ccc(Cl)cc1Cl)O2)N1CCOCC1 (centres undefined) | / | / | -38.2% | 19.8 | /
Cc1nnnn1-c1cccc(C(=O)N2CCC3(CCCN(C)C3=O)C2)c1 (centres undefined) | i | 2.5% | 5.6% | -5.8 | /
CCCc1nc(C(=O)N2C[C@H](c3cccc(OC)c3)[C@@H](N)C2)cs1 | ? | 13.5% | -1.0% | -26.5* | -3.1%
COCCNc1ncccc1-c1noc([C@@H]2CCCN2Cc2cccc(C#N)c2)n1 | ? | -17.1%[87.6 µM] | -7.8%[87.6 µM] | 11.2 | /
COc1cccc(CNC(=O)c2cc3c(N4CCCC4)nc(C)cn3n2)c1 | i | -7.2% | 1.4% | -15.7 | /
O=C(NC(NC(=O)c1ccccc1)c1cccc(I)c1F)c1ccccc1 | i | / | / | / | /
CCCS(=O)(=O)N1CCc2nc(N3CCN(C)CC3)sc2C1 | i | 73.0% | 11.4% | 2.1 | /
COc1ccc(-c2csc(=Nc3ccccc3)n2CCO)cc1F | ? | 71.2% | -3.1% | -31.4* | ?
CC(=O)c1c(C)nn(CCC(=O)N[C@@H]2CCNC[C@H]2O)c1C | i | -6.7% | -0.7% | 21.1 | /
CN(Cc1csc(-c2ccccc2)n1)C(=O)c1ccc2nccn2c1 | ? | 11.5% | -12.0% | 3.6 | /
CCCCOc1ccc(S(=O)(=O)n2nc(C)c(S(=O)(=O)N3CCC(C)CC3)c2C)cc1 | ? | 4.1% | -1.2% | -26.0* | -6.2%
COc1ccc(C(=O)NCc2nnc3ccc(-c4ccccc4)nn23)c(C)c1 | ? | 11.8% | -13.2% | 15.7 | /
COc1ccc(NC(=O)C(=O)NCC2(c3ccccc3)CCCC2)c(OC)c1 | i | -0.4% | 3.6% | -26.7* | -2.1%
CCS(=O)(=O)N1CC(=O)N(c2ccc(Cl)cc2)C(C)(C(=O)NC2CCCCCC2)C1 (centres undefined) | i | 20.1% | -20.6% | -33.8* | 3.0%
Nc1ccc(C(=O)O)c(O)c1 | / | 0.0%[25.6 µM] | -9.8%[23.9 µM] | -74.0* | 13.7%
CCCCn1c(=O)n(CC(=O)c2cc(C)n(C)c2C)c(=O)c2c1ncn2Cc1ccccc1 | i | / | / | / | /
Cc1ccc([N+](=O)[O-])c(Oc2ncnc3c2oc2ccccc23)c1 | i | 20.1% | 1.0% | -29.4* | 2.9%
Cc1ccc(-c2ncc(C(=O)N(C)Cc3nc(CC(C)C)no3)c(=O)[nH]2)cc1 | i | -7.3% | -6.4% | -11.9 | /
Cn1cnc2c(F)c(Nc3ccc(Br)cc3Cl)c(C(=O)NOCCO)cc21 | / | 12.6% | 12.4% | 15.1 | -12.7%
O=C(Nc1ccc2nn(-c3ccc(F)cc3)nc2c1)c1cccc2c(Cl)cccc12 | i | 47.1% | 0.3% | -27.8* | 34.3%
CCn1c2ccccc2c2cc(CN3CCN(Cc4ccccc4F)CC3)ccc21 | ? | -11.4% | 12.0% | -26.4* | -0.5%
O=C(O)c1cnc(-c2cc(NCc3ccccn3)nc3[nH]ccc23)c(Cl)c1 | ? | -17.0% | -9.9% | -5.5 | /
O=C(c1ccc(-n2cccc2)cc1)N1CCN(S(=O)(=O)c2ccc(C(F)(F)F)cc2)CC1 | i | / | / | / | /
CCOc1ccc(CC2C(=O)N(C)c3ccc(Br)cc32)cc1 (centres undefined) | i | / | / | / | /
O=C(CCc1cc2n(n1)CCNC2)N1CCN(C(=O)c2cccs2)CC1 | i | ? | 2.5% | 0.1 | /
Cc1csc(S(=O)(=O)N2CC[C@@H]3[C@@H](CCC(=O)N3CCN)C2)c1 | i | 33.9% | 11.5% | 0.4 | /
COc1cc(F)c(F)c(Nc2ccc(I)cc2F)c1NS(=O)(=O)C1(C[C@H](O)CO)CC1 | / | -15.7% | -19.8% | -5.9 | -15.0%
COc1ccc(NC(=O)CC2C(=O)N(c3ccccc3)C(=O)N2CCc2sccc2C)cc1 (centres undefined) | i | 71.3% | -12.2% | -32.9* | -11.7%
COc1cccc2c1cc1c(=O)n(CC(=O)N3CCN(c4cccc(C)c4C)CC3)nc(C)n12 | ? | -0.2% | 7.4% | -25.8* | 9.6%
